Our source for the binding signal values is article PMC7862700, “An all-to-all approach to the identification of sequence-specific readers for epigenetic DNA modifications on cytosine”.

Assay in all cases: DAPPL (digital affinity profiling via proximity ligation, sequencing); 10 mM Tris-HCl pH 7.5, 50 mM NaCl, 1 mM DTT, 4% glycerol, room temperature, 30 min; GST-TFs on glutathione beads, 16-mer random dsDNA library, 0.1% formaldehyde crosslink after washing; high values mean tight binding
In one experiment the target is T1, FLI1 (Homo sapiens, UniProt Q01543 1-452).
T1 sequence: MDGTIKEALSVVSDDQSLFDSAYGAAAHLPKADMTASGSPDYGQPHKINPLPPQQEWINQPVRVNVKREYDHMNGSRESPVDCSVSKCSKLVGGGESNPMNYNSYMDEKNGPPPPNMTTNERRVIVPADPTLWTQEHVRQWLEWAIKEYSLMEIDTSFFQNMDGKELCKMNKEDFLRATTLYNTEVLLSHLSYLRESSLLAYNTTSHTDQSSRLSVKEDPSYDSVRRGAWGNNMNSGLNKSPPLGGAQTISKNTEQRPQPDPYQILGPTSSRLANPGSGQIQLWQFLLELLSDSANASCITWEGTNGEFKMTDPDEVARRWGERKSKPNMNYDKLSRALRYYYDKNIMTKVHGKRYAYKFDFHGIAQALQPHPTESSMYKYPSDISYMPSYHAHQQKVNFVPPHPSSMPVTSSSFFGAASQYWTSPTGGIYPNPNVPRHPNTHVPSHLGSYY
The conditions noted are these: protein: recombinant; tags: N-terminal GST; dsDNA, one strand shown. Summed up: (§1)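 Human transcription factors were made in yeast as GST fusions, captured on glutathione beads and barcoded with DNA. With a tag-only sample included, the pool was incubated with 200 nmole of a random double-stranded 16-mer DNA library in Tris/NaCl/DTT/glycerol buffer at room temperature for 30 min, then crosslinked with 0.1% formaldehyde after washing, ligated by proximity, amplified and sequenced. For binding signal, each hexamer's read frequency for a factor is divided by its frequency for the tag-only sample.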

The target in another experiment is T2, ELK1 (Homo sapiens, UniProt P19419 1-428).
T2 sequence: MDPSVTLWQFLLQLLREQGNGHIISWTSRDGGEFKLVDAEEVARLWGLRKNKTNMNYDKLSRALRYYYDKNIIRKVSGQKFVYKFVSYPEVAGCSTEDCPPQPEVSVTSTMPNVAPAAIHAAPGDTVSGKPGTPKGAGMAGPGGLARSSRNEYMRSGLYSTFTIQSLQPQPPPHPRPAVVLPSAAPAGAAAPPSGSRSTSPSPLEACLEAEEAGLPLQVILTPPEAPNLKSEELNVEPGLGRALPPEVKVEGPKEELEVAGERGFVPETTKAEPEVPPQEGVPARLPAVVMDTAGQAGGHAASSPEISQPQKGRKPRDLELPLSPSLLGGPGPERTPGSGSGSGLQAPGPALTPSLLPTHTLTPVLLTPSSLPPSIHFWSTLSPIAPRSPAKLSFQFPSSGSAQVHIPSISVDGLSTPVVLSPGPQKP
The note with it: protein: recombinant; tags: N-terminal GST; dsDNA, one strand shown. Put shortly:
as §1

For the next experiment, the target named is T3, GABPA (Homo sapiens, UniProt Q06546 1-454).
T3 sequence: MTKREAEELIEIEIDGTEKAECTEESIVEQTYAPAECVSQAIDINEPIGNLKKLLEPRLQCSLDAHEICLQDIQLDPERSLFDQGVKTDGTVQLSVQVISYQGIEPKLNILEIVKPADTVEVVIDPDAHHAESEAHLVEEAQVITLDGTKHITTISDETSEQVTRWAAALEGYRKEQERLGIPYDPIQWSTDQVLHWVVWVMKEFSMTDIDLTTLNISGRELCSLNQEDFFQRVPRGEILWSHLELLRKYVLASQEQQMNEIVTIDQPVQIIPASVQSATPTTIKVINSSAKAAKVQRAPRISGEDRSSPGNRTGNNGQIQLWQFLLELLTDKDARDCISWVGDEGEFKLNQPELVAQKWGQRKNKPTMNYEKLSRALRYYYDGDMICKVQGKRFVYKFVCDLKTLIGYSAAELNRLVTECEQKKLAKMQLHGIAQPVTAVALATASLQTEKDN
The conditions noted are these: protein: recombinant; tags: N-terminal GST; dsDNA, one strand shown. Put shortly: as §1

In another experiment the target is T4, ERG (Homo sapiens, UniProt P11308 1-479).
T4 sequence: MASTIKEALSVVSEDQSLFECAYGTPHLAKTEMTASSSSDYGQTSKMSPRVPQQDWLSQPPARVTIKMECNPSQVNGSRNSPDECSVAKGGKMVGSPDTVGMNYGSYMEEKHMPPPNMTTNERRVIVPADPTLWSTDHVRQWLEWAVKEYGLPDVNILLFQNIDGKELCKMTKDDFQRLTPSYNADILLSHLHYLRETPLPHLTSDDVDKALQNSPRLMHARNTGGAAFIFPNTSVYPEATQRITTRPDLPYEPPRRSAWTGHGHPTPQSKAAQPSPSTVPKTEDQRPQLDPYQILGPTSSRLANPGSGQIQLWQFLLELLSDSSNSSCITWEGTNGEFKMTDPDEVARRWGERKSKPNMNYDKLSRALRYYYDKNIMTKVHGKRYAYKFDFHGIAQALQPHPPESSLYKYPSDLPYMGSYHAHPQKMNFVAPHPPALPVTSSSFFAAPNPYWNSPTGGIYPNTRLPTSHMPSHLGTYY
The note with it: protein: recombinant; tags: N-terminal GST; dsDNA, one strand shown. Put shortly: as §1

The target in a further experiment is ELF1 (Homo sapiens, UniProt P32519 1-619). The note with it: protein: recombinant; tags: N-terminal GST; dsDNA, one strand shown. Put shortly:
as §1

The next experiment concerns the target T5, EHF (Homo sapiens, UniProt Q9NZC4 1-300).
T5 sequence: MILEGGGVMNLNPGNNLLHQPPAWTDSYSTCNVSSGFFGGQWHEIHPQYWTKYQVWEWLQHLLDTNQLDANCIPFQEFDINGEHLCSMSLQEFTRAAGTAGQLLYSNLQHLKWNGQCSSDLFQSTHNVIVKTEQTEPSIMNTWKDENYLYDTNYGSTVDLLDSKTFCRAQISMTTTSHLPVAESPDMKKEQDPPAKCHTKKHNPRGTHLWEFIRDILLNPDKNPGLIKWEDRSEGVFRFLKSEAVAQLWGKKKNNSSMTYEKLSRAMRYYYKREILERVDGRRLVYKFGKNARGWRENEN
The conditions noted are these: protein: recombinant; tags: N-terminal GST; dsDNA, one strand shown. Put shortly: as §1

Another experiment addresses SPI1 (Homo sapiens, UniProt P17947 1-270). The note with it: protein: recombinant; tags: N-terminal GST; dsDNA, one strand shown. Summed up: as §1
The next experiment concerns the target SPIB (Homo sapiens, UniProt Q01892 1-262). The conditions noted are these: protein: recombinant; tags: N-terminal GST; dsDNA, one strand shown. Summed up:
as §1

The target of the next experiment is T6, ELK3 (Homo sapiens, UniProt P41970 1-407).
T6 sequence: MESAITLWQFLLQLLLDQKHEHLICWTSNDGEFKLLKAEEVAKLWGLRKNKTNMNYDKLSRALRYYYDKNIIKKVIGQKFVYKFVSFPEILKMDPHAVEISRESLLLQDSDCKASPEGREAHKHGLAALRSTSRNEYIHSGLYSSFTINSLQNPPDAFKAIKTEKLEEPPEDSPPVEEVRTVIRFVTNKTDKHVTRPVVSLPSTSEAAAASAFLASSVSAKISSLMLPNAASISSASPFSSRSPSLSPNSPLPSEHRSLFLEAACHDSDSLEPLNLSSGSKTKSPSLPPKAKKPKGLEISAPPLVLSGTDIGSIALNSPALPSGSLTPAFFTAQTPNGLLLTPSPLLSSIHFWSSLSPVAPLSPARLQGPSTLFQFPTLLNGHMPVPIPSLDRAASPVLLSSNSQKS
The conditions noted are these: protein: recombinant; tags: N-terminal GST; dsDNA, one strand shown. Summed up:
as §1

Another experiment addresses T7, FEV (Homo sapiens, UniProt Q99581 1-238).
T7 sequence: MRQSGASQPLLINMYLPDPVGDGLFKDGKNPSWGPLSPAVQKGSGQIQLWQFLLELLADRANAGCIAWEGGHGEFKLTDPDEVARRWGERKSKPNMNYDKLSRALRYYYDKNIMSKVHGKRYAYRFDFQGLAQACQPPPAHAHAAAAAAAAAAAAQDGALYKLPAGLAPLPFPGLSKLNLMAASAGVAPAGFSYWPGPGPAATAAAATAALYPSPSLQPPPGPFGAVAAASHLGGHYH
The note with it: protein: recombinant; tags: N-terminal GST; dsDNA, one strand shown. Put shortly: as §1

For a further experiment, the target named is ETV5 (Homo sapiens, UniProt P41161 1-510). The conditions noted are these: protein: recombinant; tags: N-terminal GST; dsDNA, one strand shown. Put shortly: as §1
Sequence of ETV5 (P41161 whole entry): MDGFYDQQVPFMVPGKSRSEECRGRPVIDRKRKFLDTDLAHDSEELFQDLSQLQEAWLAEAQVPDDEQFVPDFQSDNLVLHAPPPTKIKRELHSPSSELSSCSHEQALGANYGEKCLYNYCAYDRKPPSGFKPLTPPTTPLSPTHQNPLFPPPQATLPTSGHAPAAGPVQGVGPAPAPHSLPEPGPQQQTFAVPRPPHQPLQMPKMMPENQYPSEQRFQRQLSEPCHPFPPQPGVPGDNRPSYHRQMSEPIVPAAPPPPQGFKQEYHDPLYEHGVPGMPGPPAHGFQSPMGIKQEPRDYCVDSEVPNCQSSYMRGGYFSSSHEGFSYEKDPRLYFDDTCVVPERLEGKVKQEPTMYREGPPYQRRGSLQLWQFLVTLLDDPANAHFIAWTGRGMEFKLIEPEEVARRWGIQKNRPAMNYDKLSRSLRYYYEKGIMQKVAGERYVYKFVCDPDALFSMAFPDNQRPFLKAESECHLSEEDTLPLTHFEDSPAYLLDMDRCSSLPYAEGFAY
The target in another experiment is HSF1 (Homo sapiens, UniProt Q00613 1-529). The note with it: protein: recombinant; tags: N-terminal GST; chain copies: 3; dsDNA, one strand shown. Summed up:
as §1

The target in a further experiment is T8, SPIC (Homo sapiens, UniProt Q8N5J4 1-248).
T8 sequence: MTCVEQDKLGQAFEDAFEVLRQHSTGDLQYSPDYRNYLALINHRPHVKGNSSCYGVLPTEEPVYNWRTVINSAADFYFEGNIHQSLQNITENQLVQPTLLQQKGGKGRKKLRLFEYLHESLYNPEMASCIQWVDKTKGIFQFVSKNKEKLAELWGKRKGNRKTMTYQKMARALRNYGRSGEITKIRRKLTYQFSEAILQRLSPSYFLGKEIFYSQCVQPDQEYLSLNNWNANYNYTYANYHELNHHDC
The note with it: protein: recombinant; tags: N-terminal GST; dsDNA, one strand shown. Summed up: as §1

For a further experiment, the target named is ELF4 (Homo sapiens, UniProt Q99607 1-663). The note with it: protein: recombinant; tags: N-terminal GST; dsDNA, one strand shown. Summed up:
as §1

Another experiment concerns the target T9, ELK4 (Homo sapiens, UniProt P28324-2 1-405).
T9 sequence: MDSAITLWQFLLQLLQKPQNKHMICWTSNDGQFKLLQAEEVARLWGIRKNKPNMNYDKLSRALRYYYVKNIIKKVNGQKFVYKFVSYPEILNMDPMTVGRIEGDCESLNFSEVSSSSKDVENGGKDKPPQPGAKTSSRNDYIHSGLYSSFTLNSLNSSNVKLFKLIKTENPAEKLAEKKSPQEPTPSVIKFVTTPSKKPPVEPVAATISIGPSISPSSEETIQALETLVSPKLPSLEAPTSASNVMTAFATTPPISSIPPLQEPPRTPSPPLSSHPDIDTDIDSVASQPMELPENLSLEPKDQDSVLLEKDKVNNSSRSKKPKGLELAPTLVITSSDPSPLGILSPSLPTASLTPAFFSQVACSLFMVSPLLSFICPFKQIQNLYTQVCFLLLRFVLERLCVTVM
The note with it: protein: recombinant; tags: N-terminal GST; dsDNA, one strand shown. Put shortly: as §1

The next experiment deals with T10, ETV2 (Homo sapiens, UniProt O00321 1-342).
T10 sequence: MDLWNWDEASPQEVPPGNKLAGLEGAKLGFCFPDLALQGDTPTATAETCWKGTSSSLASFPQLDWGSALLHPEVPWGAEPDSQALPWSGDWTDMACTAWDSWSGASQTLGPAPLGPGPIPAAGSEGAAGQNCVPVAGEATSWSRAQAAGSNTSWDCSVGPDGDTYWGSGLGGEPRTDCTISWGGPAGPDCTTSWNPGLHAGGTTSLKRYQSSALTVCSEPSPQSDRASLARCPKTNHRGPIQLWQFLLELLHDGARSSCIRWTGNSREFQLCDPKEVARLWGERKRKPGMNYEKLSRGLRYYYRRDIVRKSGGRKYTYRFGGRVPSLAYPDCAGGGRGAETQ
The conditions noted are these: protein: recombinant; tags: N-terminal GST; dsDNA, one strand shown. Summed up: as §1

For another experiment, the target named is T11, ELF3 (Homo sapiens, UniProt P78545 1-371).
T11 sequence: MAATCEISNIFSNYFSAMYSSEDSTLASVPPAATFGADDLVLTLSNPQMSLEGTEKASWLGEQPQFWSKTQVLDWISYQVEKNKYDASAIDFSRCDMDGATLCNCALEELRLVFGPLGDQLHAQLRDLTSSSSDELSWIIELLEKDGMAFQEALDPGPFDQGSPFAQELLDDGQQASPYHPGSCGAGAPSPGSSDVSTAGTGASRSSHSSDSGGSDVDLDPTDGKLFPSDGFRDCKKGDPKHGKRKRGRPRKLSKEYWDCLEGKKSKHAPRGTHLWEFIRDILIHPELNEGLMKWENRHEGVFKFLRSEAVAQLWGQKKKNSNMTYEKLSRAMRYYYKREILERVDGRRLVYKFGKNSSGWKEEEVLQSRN
The conditions noted are these: protein: recombinant; tags: N-terminal GST; dsDNA, one strand shown. Summed up:
as §1

For another experiment, the target named is ETV1 (Homo sapiens, UniProt P50549 1-477). The conditions noted are these: protein: recombinant; tags: N-terminal GST; dsDNA, one strand shown. Summed up: as §1
Sequence of ETV1 (P50549 whole entry): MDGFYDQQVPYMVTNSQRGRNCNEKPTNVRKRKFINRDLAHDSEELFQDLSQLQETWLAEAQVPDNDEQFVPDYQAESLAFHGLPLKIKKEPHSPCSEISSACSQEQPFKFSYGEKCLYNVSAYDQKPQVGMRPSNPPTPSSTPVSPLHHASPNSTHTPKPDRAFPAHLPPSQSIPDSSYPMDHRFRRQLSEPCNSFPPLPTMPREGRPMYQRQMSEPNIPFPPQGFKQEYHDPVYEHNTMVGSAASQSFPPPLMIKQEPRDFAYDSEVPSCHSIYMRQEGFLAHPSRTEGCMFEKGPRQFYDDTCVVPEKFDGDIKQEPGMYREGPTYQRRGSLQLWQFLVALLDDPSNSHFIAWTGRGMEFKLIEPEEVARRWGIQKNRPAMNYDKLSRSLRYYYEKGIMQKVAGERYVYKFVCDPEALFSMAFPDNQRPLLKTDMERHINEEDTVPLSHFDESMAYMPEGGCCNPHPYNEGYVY

Sequence of ELF4 (Q99607 whole entry): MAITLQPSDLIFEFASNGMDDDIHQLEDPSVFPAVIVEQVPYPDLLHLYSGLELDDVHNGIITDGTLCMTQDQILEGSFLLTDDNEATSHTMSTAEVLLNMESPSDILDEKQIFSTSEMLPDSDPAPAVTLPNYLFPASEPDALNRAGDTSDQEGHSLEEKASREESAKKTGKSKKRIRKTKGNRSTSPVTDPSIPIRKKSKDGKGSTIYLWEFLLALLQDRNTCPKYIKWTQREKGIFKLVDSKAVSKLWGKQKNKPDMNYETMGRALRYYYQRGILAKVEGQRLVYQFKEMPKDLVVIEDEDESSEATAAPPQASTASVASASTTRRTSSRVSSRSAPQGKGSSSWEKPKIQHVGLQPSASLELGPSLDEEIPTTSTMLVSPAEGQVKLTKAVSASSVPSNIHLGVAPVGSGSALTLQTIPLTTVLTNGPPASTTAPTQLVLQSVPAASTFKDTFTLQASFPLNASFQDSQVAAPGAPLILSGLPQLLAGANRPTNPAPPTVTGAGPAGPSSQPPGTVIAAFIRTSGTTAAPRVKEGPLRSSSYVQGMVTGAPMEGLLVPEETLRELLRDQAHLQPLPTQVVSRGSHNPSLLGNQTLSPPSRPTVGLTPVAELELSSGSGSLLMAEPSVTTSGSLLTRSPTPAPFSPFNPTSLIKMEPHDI
Sequence of SPIB (Q01892 whole entry): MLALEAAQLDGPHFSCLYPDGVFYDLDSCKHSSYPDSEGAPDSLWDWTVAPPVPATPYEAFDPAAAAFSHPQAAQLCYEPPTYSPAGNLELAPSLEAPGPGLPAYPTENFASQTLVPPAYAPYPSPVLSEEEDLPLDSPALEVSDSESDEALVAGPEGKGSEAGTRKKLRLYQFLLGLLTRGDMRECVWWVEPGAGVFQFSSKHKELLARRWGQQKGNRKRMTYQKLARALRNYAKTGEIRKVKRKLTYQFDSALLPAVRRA
Sequence of HSF1 (Q00613 whole entry): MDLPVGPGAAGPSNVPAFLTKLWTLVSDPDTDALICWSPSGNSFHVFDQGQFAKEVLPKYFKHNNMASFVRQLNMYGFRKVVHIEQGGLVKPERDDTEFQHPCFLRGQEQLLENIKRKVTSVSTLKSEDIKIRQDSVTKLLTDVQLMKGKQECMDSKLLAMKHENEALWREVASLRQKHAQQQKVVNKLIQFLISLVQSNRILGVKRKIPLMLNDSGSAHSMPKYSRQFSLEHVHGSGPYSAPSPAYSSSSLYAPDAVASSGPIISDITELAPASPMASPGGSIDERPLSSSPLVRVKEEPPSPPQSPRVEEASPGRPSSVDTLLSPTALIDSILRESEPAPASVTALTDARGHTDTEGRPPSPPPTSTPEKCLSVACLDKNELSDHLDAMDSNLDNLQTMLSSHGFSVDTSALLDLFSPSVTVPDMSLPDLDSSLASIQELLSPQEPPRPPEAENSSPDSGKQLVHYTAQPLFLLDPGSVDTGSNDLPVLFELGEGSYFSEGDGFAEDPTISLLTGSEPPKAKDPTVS
Sequence of ELF1 (P32519 whole entry): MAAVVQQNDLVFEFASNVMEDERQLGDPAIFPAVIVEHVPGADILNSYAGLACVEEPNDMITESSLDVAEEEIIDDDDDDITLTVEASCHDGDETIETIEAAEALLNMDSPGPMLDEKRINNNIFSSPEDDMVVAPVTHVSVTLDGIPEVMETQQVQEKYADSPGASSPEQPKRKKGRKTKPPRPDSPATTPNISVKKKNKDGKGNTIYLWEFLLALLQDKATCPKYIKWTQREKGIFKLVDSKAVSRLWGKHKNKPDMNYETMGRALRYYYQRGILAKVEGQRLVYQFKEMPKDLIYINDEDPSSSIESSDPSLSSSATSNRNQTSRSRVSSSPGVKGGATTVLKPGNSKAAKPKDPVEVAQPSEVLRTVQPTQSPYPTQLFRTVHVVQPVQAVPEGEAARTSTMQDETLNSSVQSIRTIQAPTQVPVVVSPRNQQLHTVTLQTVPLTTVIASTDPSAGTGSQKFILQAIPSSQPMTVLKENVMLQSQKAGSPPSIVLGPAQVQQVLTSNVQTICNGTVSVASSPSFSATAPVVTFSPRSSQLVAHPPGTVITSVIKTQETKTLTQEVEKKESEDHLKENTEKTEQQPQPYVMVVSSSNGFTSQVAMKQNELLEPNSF

GCGTTC: the binding signal in the experiment with FLI1 was 1.07 fold enrichment (6-mer frequency, TF over GST control); in the experiment with ELK1, 1.06 fold enrichment (6-mer frequency, TF over GST control); with GABPA it was 1.08 fold enrichment (6-mer frequency, TF over GST control); with ERG, 1.03 fold enrichment (6-mer frequency, TF over GST control); with ELF1 it was 1.12 fold enrichment (6-mer frequency, TF over GST control); with EHF it was 1.06 fold enrichment (6-mer frequency, TF over GST control). Moreover, the binding signal was 1.08 fold enrichment (6-mer frequency, TF over GST control) in the experiment with SPI1; 1.12 fold enrichment (6-mer frequency, TF over GST control) with SPIB; 1.13 fold enrichment (6-mer frequency, TF over GST control) with ELK3; 1.07 fold enrichment (6-mer frequency, TF over GST control) in the experiment with FEV; 1.17 fold enrichment (6-mer frequency, TF over GST control) with ETV5; 1.1 fold enrichment (6-mer frequency, TF over GST control) with HSF1. Moreover, the binding signal with SPIC is 1.11 fold enrichment (6-mer frequency, TF over GST control); with ELF4, 1.1 fold enrichment (6-mer frequency, TF over GST control); with ELK4 it was 1.02 fold enrichment (6-mer frequency, TF over GST control); with ETV2, 1.23 fold enrichment (6-mer frequency, TF over GST control); with ELF3, 1.15 fold enrichment (6-mer frequency, TF over GST control); with ETV1, 1.28 fold enrichment (6-mer frequency, TF over GST control).
